Measurements: PubChem BioAssay (Tox21)
Values joined by “and” are separate entries in the source; they are usually repeats but may differ in a detail not shown here. Identical values can stand only once. More than one record can exist for a structure, and the calls need not agree. Active and inactive are the calls of the source. Unless noted, calls follow the shape of the dose curve; as a rule, active = well fitted curve in the direction sought with a large enough effect in the repeat runs; inconclusive = weak or mixed curves; inactive = no such curve, though single readings can be large; an effect the other way counts as inactive or inconclusive.

Experiments:
[1] = qHTS assay to identify small molecule antagonists of the thyroid receptor (TR) signaling pathway - cell viability counter screen (AID 743064); also: nearly all actives have a fitted effect of over 50% in size; also: potency is read from the fitted curve at half-maximal effect
Method in brief: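 Plate GH3.TRE-Luc cells; incubate 4 h at 37 °C; add compound, then T3 to 1 nM final; incubate 23.5 h; add CellTiter-Fluor; incubate 30 min at 37 °C, 5% CO2; read fluorescence.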

[2] = qHTS assay to identify small molecule antagonists of the thyroid receptor (TR) signaling pathway (AID 743065); also: potency is read from the fitted curve at half-maximal effect; nearly all actives have a fitted effect of over 55% in size
Method in brief: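 GH3.TRE-Luc rat pituitary cells (two TREs driving luciferase) were dosed with compound, then stimulated with 1 nM T3 (final) for 23.5 h at 37 C. ONE-Glo luminescence was the read-out, with CellTiter-Fluor fluorescence as the cytotoxicity counter-screen.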

[3] = molecular target: Estrogen receptor (Homo sapiens) (UniProt P03372); test: qHTS assay to identify small molecule agonists of the estrogen receptor alpha (ER-alpha) signaling pathway (AID 743075; calls by dose curve)
Chain of Estrogen receptor (Homo sapiens) (P03372 whole entry, looked up): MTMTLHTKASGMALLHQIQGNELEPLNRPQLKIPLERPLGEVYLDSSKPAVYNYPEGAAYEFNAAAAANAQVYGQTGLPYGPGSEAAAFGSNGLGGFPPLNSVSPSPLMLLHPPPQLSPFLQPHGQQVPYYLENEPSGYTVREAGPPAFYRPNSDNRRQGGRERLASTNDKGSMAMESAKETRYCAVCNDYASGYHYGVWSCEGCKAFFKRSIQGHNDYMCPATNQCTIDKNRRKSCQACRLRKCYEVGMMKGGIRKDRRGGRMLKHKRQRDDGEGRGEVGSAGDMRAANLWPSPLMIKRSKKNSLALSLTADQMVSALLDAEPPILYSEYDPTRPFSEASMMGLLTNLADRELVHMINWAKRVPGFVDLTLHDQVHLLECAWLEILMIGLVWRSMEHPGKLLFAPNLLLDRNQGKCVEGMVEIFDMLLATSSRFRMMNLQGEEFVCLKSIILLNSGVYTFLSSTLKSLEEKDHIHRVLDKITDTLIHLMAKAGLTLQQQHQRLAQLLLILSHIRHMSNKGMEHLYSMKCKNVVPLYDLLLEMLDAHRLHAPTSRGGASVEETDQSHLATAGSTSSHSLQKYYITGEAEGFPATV

[4] = molecular target: Estrogen receptor (Homo sapiens) (UniProt P03372); test: qHTS assay to identify small molecule agonists of the estrogen receptor alpha (ER-alpha) signaling pathway using the BG1 cell line (AID 743079); also: nearly all actives have a fitted effect of over 20% in size; also: potency is read from the fitted curve at half-maximal effect
[5] = qHTS assay to identify small molecule antagonists of the estrogen receptor alpha (ER-alpha) signaling pathway using the BG1 cell line (AID 743080; calls by dose curve;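 also: BG1 cells stimulated with 17beta-estradiol alongside compound; nearly all actives have a fitted effect of over 25% in size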; also: potency is read from the fitted curve at half-maximal effect)
Method in brief: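 Seeding, 24 h rest, compound transfer from DMSO, 17beta-estradiol addition, 21.5 h incubation, CellTiter-Fluor (30 min, 37 C), then ONE-Glo (30 min, room temperature): this sequence was run on BG1-Luc-4E2 reporter cells.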

[6] = qHTS assay to identify small molecule antagonists of the estrogen receptor alpha (ER-alpha) signaling pathway using the BG1 cell line - cell viability counter screen (AID 743081);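 also: compound given together with 17beta-estradiol as the ER stimulus; nearly all actives have a fitted effect of over 45% in size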; also: potency is read from the fitted curve at half-maximal effect
[7] = qHTS assay to identify small molecule antagonists of the estrogen receptor alpha (ER-alpha) signaling pathway - cell viability counter screen (AID 743074; calls by dose curve; also: nearly all actives have a fitted effect of over 45% in size; also: potency is read from the fitted curve at half-maximal effect)
Aromatase (Homo sapiens) = Aromatase (Homo sapiens) (UniProt P11511); test: qHTS assay to identify aromatase inhibitors (AID 743083); also: nearly all actives have a fitted effect of over 55% in size; also: potency is read from the fitted curve at half-maximal effect
Chain of Aromatase (Homo sapiens) (P11511 whole entry, looked up): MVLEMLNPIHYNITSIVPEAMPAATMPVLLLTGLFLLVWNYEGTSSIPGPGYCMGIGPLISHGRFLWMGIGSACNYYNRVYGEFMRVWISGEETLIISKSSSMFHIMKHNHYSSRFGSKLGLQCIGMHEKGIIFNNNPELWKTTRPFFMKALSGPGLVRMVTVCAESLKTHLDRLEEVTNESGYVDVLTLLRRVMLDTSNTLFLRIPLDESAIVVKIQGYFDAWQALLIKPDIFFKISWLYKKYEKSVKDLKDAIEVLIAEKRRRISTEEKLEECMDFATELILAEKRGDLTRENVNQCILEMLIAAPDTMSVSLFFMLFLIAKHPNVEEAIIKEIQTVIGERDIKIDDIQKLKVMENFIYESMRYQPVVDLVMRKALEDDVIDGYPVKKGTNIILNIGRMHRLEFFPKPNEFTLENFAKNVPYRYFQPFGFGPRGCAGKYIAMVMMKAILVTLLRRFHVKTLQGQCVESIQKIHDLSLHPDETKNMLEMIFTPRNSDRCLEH

[8] = tested on: thyroid hormone receptor (rat, GH3 cells); test: qHTS assay to identify small molecule agonists of the thyroid receptor (TR) signaling pathway (AID 743066; calls by dose curve)
[9] = molecular target: Estrogen receptor (Homo sapiens) (UniProt P03372); test: qHTS assay to identify small molecule antagonists of the estrogen receptor alpha (ER-alpha) signaling pathway (AID 743069; active = well fitted curve in the direction sought with a large enough effect in the signal ratio in the repeat runs, not every such curve was filed as active; inconclusive = weak or mixed curves, or effect the other way; inactive = no such curve, though single readings can be large or run the other way; the % refers to the signal ratio; also: potency is read from the fitted curve at half-maximal effect)
Method in brief: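 In this cell-based reporter format, GripTite HEK293 cells harbouring ER-alpha-UAS-bla were grown overnight with 2% charcoal-stripped FBS, dosed with DMSO-dissolved compounds, then challenged with 17beta-estradiol. After 18 hr at 37C, beta-lactamase activity was detected by FRET fluorescence.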

Measured: Potency

CNCCC=C1c2ccccc2CCc2ccccc21
active: [1] 11.9 µM | [2] 10.6 µM
inactive: [3] | [4] | [5] | [6]

CN1CCN(c2ccccc2/C=C2\SCCN(c3ccc(Cl)c(Cl)c3)C2=O)CC1
active: [1] 8.63 µM | [2] 8.63 µM | [7] 43.6 µM
inactive: [3] | Aromatase (Homo sapiens)

CCCCCCCC[N+](C)(C)CCCCCCCC
inactive: [3] | [6]
active: [1] 21.1 µM | [2] 11.9 µM and 13.3 µM | [5] 29.8 µM | Aromatase (Homo sapiens) 29.8 µM and 26.6 µM

NC(=O)C1c2ccccc2CCc2ccccc21
not listed: [2]
inactive: all other assays above

CC(C)[N+]1(C)[C@@H]2CC[C@H]1CC(OC(=O)C(CO)c1ccccc1)C2 (stereo partly drawn)
26.6 µM (active) and inactive: [4]
not listed: [2] | Aromatase (Homo sapiens)
inactive: all other assays above

C[C@]12O[C@H](C[C@]1(O)CO)n1c3ccccc3c3c4c(c5c6ccccc6n2c5c31)CNC4=O
active: [1] 0.188 µM | [2] 0.188 µM | [7] 21.3 µM | [6] 21.1 µM | Aromatase (Homo sapiens) 2.11 µM

CCCCCCCCOC(=O)c1cc(O)c(O)c(O)c1
active: [1] 2.17 µM | [2] 1.93 µM | [9] 61.6 µM [cytotoxic] | Aromatase (Homo sapiens) 34.4 µM

COc1cc(NS(C)(=O)=O)ccc1Nc1c2ccccc2nc2ccccc12
inactive: [7]
active: [1] 0.188 µM | [2] 0.596 µM | Aromatase (Homo sapiens) 26.6 µM

CN(C)CCOc1ccc(/C(=C(/CCCl)c2ccccc2)c2ccccc2)cc1
active: [1] 10.6 µM and 10.2 µM | [2] 11.9 µM and 8.09 µM | Aromatase (Homo sapiens) 21.1 µM and 6.42 µM
inactive: [8] | [6]

CC[C@@]1([C@@H]2O[C@@H]([C@H]3O[C@@](O)(CO)[C@H](C)C[C@@H]3C)C[C@@H]2C)CC[C@H]([C@]2(C)CC[C@]3(C[C@H](O)[C@@H](C)[C@@H]([C@@H](C)[C@@H](OC)[C@H](C)C(=O)O)O3)O2)O1 (stereo in doubt)
18.8 µM (active) and inactive: [6]
active: [1] 596 nM and 376 nM | [2] 376 nM and 266 nM
inactive: [3] | [4] | Aromatase (Homo sapiens)

CN[C@H](CC(C)C)C(=O)N[C@H]1C(=O)N[C@@H](CC(N)=O)C(=O)N[C@H]2C(=O)N[C@H]3C(=O)N[C@H](C(=O)N[C@@H](C(=O)O)c4cc(O)cc(O)c4-c4cc3ccc4O)[C@H](O)c3ccc(c(Cl)c3)Oc3cc2cc(c3O[C@@H]2O[C@H](CO)[C@@H](O)[C@H](O)[C@H]2O[C@H]2C[C@](C)(N)C(O)[C@H](C)O2)Oc2ccc(cc2Cl)[C@H]1O (stereo partly drawn)
not listed: [2]
inactive: all other assays above

CO/N=C(\C(=O)N[C@@H]1C(=O)N2C(C(=O)O)=C(C[N+]3(C)CCCC3)CS[C@H]12)c1csc(N)n1
not listed: [2]
inactive: all other assays above

N#Cc1nc(Cl)c(Cl)c(Cl)c1Cl
active: [1] 2.43 µM | [2] 1.72 µM | Aromatase (Homo sapiens) 4.86 µM
inactive: [6]

CN[C@@H]1[C@@H](O[C@H]2O[C@H](CO)[C@@H](N)[C@H](O)[C@H]2O)O[C@H]2C[C@@H](N)[C@@H](O[C@H]3[C@H](O)[C@@H](O)[C@H](N)C[C@@H]3N)O[C@@H]2[C@@H]1O
not listed: [2]
inactive: all other assays above

COc1cc2c(cc1O)CCN[C@]21CS[C@@H]2c3c(OC(C)=O)c(C)c4c(c3[C@H](COC1=O)N1[C@@H]2[C@H]2c3c(cc(C)c(OC)c3O)C[C@@H]([C@@H]1O)N2C)OCO4
inactive: [3]
active: [1] 2.4 nM and 4.3 nM | [2] 1.9 nM and 2.7 nM | [5] 26.6 nM and 43.3 nM | [6] 26.6 µM and 13.7 µM | Aromatase (Homo sapiens) 29.8 nM and 48.6 nM

C=CCc1cc(S(=O)(=O)c2ccc(O)c(CC=C)c2)ccc1O
inactive: [7] | [3] | [6]
active: [1] 61.1 µM | [2] 24.3 µM | [9] 34.7 µM [inconclusive] | [5] 61.1 µM | Aromatase (Homo sapiens) 54.5 µM

Cc1cc(CC(C)CC(C)(C)C)n(O)c(=O)c1 (stereo not drawn) (tested in a mixture with another compound)
active: [1] 29.8 µM | [2] 21.1 µM | Aromatase (Homo sapiens) 13.3 µM
inactive: [6]

Cc1cc(F)ccc1-c1cc(N2CC[C@@H](O)[C@H]2CO)ncc1N(C)C(=O)C(C)(C)c1cc(C(F)(F)F)cc(C(F)(F)F)c1
active: [1] 10.7 µM | [2] 9.54 µM | [7] 43 µM | Aromatase (Homo sapiens) 24 µM

CC/C=C\C/C=C\C/C=C\C/C=C\C/C=C\CCCC(=O)O
not listed: [2]
inactive: all other assays above

CC(=O)OCC(=O)[C@@]1(O)CC[C@H]2[C@@H]3C[C@H](C)C4=CC(=O)C=C[C@]4(C)[C@H]3[C@@H](O)C[C@@]21C
active: [4] 18.8 µM
not listed: [2] | [5] | [9]
inactive: all other assays above

COC(=O)C(CN)c1c[nH]c2ccc(OC)cc12 (stereo not drawn)
not listed: [2]
inactive: all other assays above

CCCOC(=O)c1ccccc1O
not listed: [2] | [6] | [9]
inactive: all other assays above

C/C=C/C1=C(C(=O)O)N2C(=O)[C@@H](NC(=O)[C@H](N)c3ccc(O)cc3)[C@H]2SC1
not listed: [2]
inactive: all other assays above

NC(=O)[C@@H]1CCCN1C(=O)[C@H](Cc1cnc[nH]1)NC(=O)[C@@H]1CCC(=O)N1
not listed: [2]
inactive: all other assays above

Cc1ccc(C(C)(C)c2ccc(C)cc2)cc1
not listed: [2]
inactive: all other assays above

CC(C)(O/N=C(\C(=O)N[C@@H]1C(=O)N2C(C(=O)[O-])=C(C[n+]3ccccc3)CS[C@H]12)c1csc(N)n1)C(=O)O
not listed: [2] | [7]
inactive: all other assays above

CCCCCCCCCC(=O)NO
not listed: [2]
inactive: all other assays above

CC(C)COC(=O)OCN1C(=O)CN(CCN2CC(=O)N(COC(=O)OCC(C)C)C(=O)C2)CC1=O
not listed: [2] | [9]
inactive: all other assays above

CC[C@@H](C)[C@H](N)C(=O)O
active: [4] 26.6 µM
not listed: [2] | [9]
inactive: all other assays above

Cc1cccc(C)c1NC(=O)C1CCCCN1C (stereo not drawn)
not listed: [2] | [6]
inactive: all other assays above

CC(C)(COP(=O)(O)OP(=O)(O)OC[C@H]1O[C@@H](n2cnc3c(N)ncnc32)[C@H](O)[C@@H]1OP(=O)(O)O)C(O)C(=O)NCCC(=O)NCCS (stereo partly drawn)
active: [4] 26.6 µM
not listed: [2]
inactive: all other assays above

COc1ccc(/C=C/C(=O)O)cc1
not listed: [2]
inactive: all other assays above

CO/N=C(\C(=O)N[C@@H]1C(=O)N2C(C(=O)O)=C(COC(C)=O)CS[C@H]12)c1csc(N)n1 (stereo in doubt)
inactive: [1] | [8] | [7] | [6]

CCN(CC)CCOC[C@H]1O[C@@H](O)[C@H](OCCN(CC)CC)[C@@H](O)[C@@H]1O
not listed: [2] | [9]
inactive: all other assays above

O=C[C@H](O)[C@@H](O)[C@@H](O)[C@H](O)CO
not listed: [2]
inactive: all other assays above

O=C(O)c1ccc(NC2OC[C@@H](O)[C@H](O)[C@H]2O)cc1 (stereo partly drawn)
not listed: [2]
inactive: all other assays above

Clc1nc(C(Cl)(Cl)Cl)c(Cl)c(Cl)c1Cl
active: [1] 21.7 µM
inactive: [8] | [7] | [3] | [6]

O=C(N[C@H](CO)[C@H](O)c1ccc([N+](=O)[O-])cc1)C(Cl)Cl
not listed: [2]
inactive: all other assays above
